PfHsp90 yeast 2: growth inhibition of yeast expressing Plasmodium Hsp90. inhibition, % at 9.4 µM. 310,000 tested, 0.32% active. S. cerevisiae expressing PfHsp90, BacTiter-Glo ATP, 48 h; yeast lacking PDR1 and PDR3 efflux regulators;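 active means every replicate shows inhibition above about 80%, whatever the replicate mean, limit read from the data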;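 further: 0% = DMSO neutral controls and 100% = 20 µM radicicol positive controls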
TIM10 inh: inhibits growth of TIM10 yeast strain. 330,000 tested, 1.4% active. inhibition, % at 10 µM. S. cerevisiae TIM10 strain growth, BacTiter-Glo luminescence, 24 h. AID 463195;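 active means inhibition of 40% or more at the single tested concentration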;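 further: wild-type TIM10 isogenic control strain grown at permissive 25 °C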
NALP3 yeast inh: blocks the NALP3 inflammasome reconstituted in yeast | inhibition, % at 10 µM | Yeast reconstituted NLRP3/ASC/caspase-1, beta-gal luminescence, 24 h | 330,000 tested, 0.39% active;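 active means inhibition of 50% or more; inactive means inhibition below 50%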;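 further: plate controls were induced DMSO wells for no effect and uninduced yeast grown without galactose for full effect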
SKKanGAS inh: inhibitors of SKKanGAS S. pyogenes growth in kanamycin (SK-promoter or general growth effect). BacTiter-Glo, 6 h. inhibition, % at 7.5 µM. 300,000 tested, 1.3% active;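 active means mean replicate score, as percent of positive control median, at least 50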;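 further: strain carries kanamycin resistance gene driven by streptokinase promoter and grows in 40 µg/ml kanamycin; loss of luminescence reflects streptokinase promoter inhibition or plain growth inhibition; 0% = median of DMSO wells and 100% = positive control at its reference dose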
tim23-1 inh: tim23-1 yeast growth inhibition. S. cerevisiae tim23-1 growth, BacTiter-Glo luminescence, 24 h. inhibition, % at 20 µM. 330,000 tested, 1.3% active. AID 463212;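 active means growth inhibition of the mutant yeast at or above 50%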;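 further: temperature-sensitive mutant grown at 25 °C; plate controls were DMSO-treated mutant yeast for no effect and medium wells lacking yeast for full effect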
tim10-1 inh: tim10-1 yeast growth inhibition | S. cerevisiae tim10-1 ts strain growth, BacTiter-Glo, 24 h | 330,000 tested, 2.2% active | inhibition, % at 20 µM | AID 463190;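 active means inhibition of at least 40%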;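 further: mutant grown at 25 °C; 0% = DMSO wells with yeast and 100% = wells holding no yeast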
Active calls of the source: *; / = not tested or not shown; + = active, no number. Most compounds without a hit are left out; they make up all but 4.6% or so of the library.

SMILES	PfHsp90 yeast 2	TIM10 inh	NALP3 yeast inh	SKKanGAS inh	tim23-1 inh	tim10-1 inh
CC(C)N=c1scc(-c2cccs2)n1/N=C/c1ccc(O)c(O)c1O	105.7*	38.8	20.3	/	41.9	25.0
O=[N+]([O-])c1cc(Br)c(OCc2nnc(-c3ccccc3)o2)c(Br)c1	15.1	14.1	20.1	2.3	6.3	7.4
Cc1nn(-c2ccc(Cl)cc2)c(Cl)c1/C=C(\C#N)C(N)=O	-93.2	18.5	13.4	-1.9	47.6	26.3
O=c1ccc(N=Nc2ccccc2)ccc1O	124.9*	/	/	90.5*	/	/
CC/C(=C\C1CCCCC1)C(NP(=O)(c1ccccc1)c1ccccc1)c1ccccc1 (configuration not stated)	-6.0	7.2	6.7	100.9*	9.3	37.9
CN1/C(=C\C(=O)Nc2cccnc2)c2ccccc2CC1(C)C	-7.9	3.1	18.3	-0.4	9.0	1.9
Cc1ccccc1OCCCCc1c(C)n[nH]c1C	/	13.3	3.5	94.5*	19.9	12.3
CC(O)(c1ccccc1)c1ccc2ccccc2n1 (configuration not stated)	-24.9	/	/	/	/	/
COc1cc(NC(=O)Cn2cnc(S(=O)(=O)N3CCC(C)CC3)c2)cc(OC)c1OC	11.7	-1.3	4.1	-3.0	12.3	12.6
O=C(CCN1C(=O)C2CC=CCC2C1=O)Nc1cc(C(F)(F)F)ccc1N1CCCC1 (configuration not stated)	-18.5	8.0	30.6	-6.2	27.4	16.7
CCc1ccc(NC2=CC(=O)C(=O)c3ccccc32)cc1	-98.1	25.3	35.8	/	1.8	8.0
FC(F)(F)c1cc(N2CCN(Cc3ccccc3)CC2)c2ccccc2n1	7.3	19.1	28.4	50.0*	1.3	13.3
COc1ccc(OCC(=O)NNC(=S)NC(=O)c2ccc(Br)o2)cc1	11.3	2.9	16.9	71.2*	-12.9	14.0
O=[N+]([O-])c1ccc(S(=O)(=O)Nc2ccc(-c3csc(-c4ccccc4)n3)cc2)cc1	/	6.9	1.7	66.5*	-113.2	-47.7
COc1ccc2c(c1)c(CC(=O)Nc1cccc(S(N)(=O)=O)c1)c(C)n2C(=O)c1ccc(Cl)cc1	13.4	-13.1	-28.3	85.6*	-35.6	-10.4
N=C1/C(=C\c2ccc(OC(=O)c3ccccc3Cl)cc2)C(=O)N=C2SC(N3CCOCC3)=NN12	-23.8	19.0	21.8	53.5*	23.5	19.8
COc1cc(OC)cc(C(=O)Nc2nc3ccccc3[nH]2)c1	24.7	-4.2	18.9	59.0*	-1.2	-7.8
Cc1ccc(C(=O)Nc2ccc(NC(=O)c3cccs3)cc2)cc1[N+](=O)[O-]	10.8	-11.3	3.8	-2.4	-17.6	7.9
COc1ccc2c(c1)[C@H]1[C@H](CO2)[C@H](c2ccccc2)[C@]2(C)C(=O)Nc3ccc(Br)cc3C(=O)N12	+	34.4	13.1	/	42.0	18.9
Cc1ccc(C)c(/C=N/NC(=S)NCCc2ccccc2)c1	11.6	-4.5	20.4	54.2*	1.6	35.1
COc1cc(C(=O)NC(CCSC)C(=O)OCC(=O)C(C)(C)C)cc(OC)c1OC (configuration not stated)	-12.7	8.7	3.0	-1.3	10.3	-6.4
COc1cc(CN(CCN(C)C)Cc2ccccc2)ccc1OCc1ccccc1	39.8	7.0	12.6	5.8	14.9	5.7
COC(=O)c1ccc2[nH]c3cccc(/C(=C/c4ccccc4)c4ccccc4)c3c2c1	-5.0	-4.5	-0.7	94.3*	-1.4	13.3
Clc1cc2c(nn1)Nc1ccccc1S2	-19.0	4.3	15.3	-1.0	2.7	-13.8
Cc1oc(C(C)(C)C)cc1C(=O)N1CCN(C(c2ccccc2)c2ccccc2)CC1	-37.3	4.2	8.5	63.3*	27.8	17.8
SMILES	PfHsp90 yeast 2	TIM10 inh	NALP3 yeast inh	SKKanGAS inh	tim23-1 inh	tim10-1 inh
Fc1ccccc1N=C1NN=C(c2ccccc2)CS1	/	-3.6	24.0	66.7*	20.1	18.2
C#CCN1C(=O)S/C(=C\c2ccc(-c3ccc(Cl)c(C(=O)O)c3)o2)C1=O	-6.6	-0.5	7.7	67.8*	-10.6	-12.3
Cc1sc(NC(=O)c2ccco2)c(CN2CCN(c3ccc(F)cc3)CC2)c1C	-50.3	5.6	25.3	12.8	-0.3	5.2
CC(=O)[C@@]1(O)C(C)CC2C3C=C(C)C4=Cc5c(cnn5-c5ccccc5)C[C@]4(C)C3C(O)C[C@@]21C (some centres not stated)	-6.3	/	/	63.8*	/	/
CCn1cc(C(=O)NCc2ccc3c(c2)OCO3)c(=O)c2cc(F)c(N3CCN(C(=O)c4ccco4)CC3)cc21	-40.7	8.4	21.4	53.5*	19.8	23.5
COc1ccc(N(CC(=O)N2CCN(Cc3ccccc3)CC2)S(C)(=O)=O)cc1Cl	3.4	-1.1	20.4	0.3	15.3	-4.9
CCOc1ccc2c(c1)C(=NNC(=O)c1ccncc1)c1cc(OCC)ccc1-2	-33.2	30.2	23.0	65.0*	21.7	26.9
O=C(O)c1nn(CC(=O)N2CCC(Cc3ccccc3)CC2)c(=O)c2ccccc12	6.7	8.5	6.5	8.3	16.6	12.1

Screening results as filed in PubChem.
